# From the supplement of paper PMC8728848
# The full list was thinned out, with the strongest signals kept by preference.
# Legend:
# Test in all cases: glycan array binding signal (z-score within array); higher = stronger binding
# Conditions in all cases: glycan notation: IUPAC condensed, linker removed
# [1] = target: Fuc(a1-2)Gal(b1-3)GalNAc(b1-3)Gal
# Method in brief: (§1)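 Glycan array data were curated from 3228 arrays in the Consortium for Functional Glycomics database and kept only where the protein sequence was available. Glycan names were converted to IUPAC-condensed notation, and columns mapping to the same glycan were averaged. The binding signal is a within-array Z-score, averaged across arrays of the same protein sequence at different concentrations or buffers and across linkers. Negative Z-scores can be read as non-binding.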
# [2] = target: Fuc(a1-2)Gal(b1-4)GlcNAc(b1-2)Man(a1-3)[Fuc(a1-2)Gal(b1-4)GlcNAc(b1-2)Man(a1-6)]Man(b1-4)GlcNAc(b1-4)GlcNAc
# Method in brief: as §1
# [3] = target: Fuc(a1-2)Gal(b1-4)[Fuc(a1-3)]GlcNAc
# Method in brief: as §1
# [4] = target: Fuc(a1-2)[Gal(a1-3)]Gal(b1-4)Glc
# Method in brief: as §1
# [5] = target: Fuc(a1-2)[GalNAc(a1-3)]Gal(b1-4)GlcNAc(b1-3)Gal(b1-4)GlcNAc(b1-3)Gal(b1-4)GlcNAc
# Method in brief: as §1
# Gal(a1-3)Gal = target: Gal(a1-3)Gal
# Method in brief: as §1
# [6] = target: Gal(a1-3)Gal(b1-4)GlcNAc(b1-3)GalNAc
# Method in brief: as §1
# [7] = target: Gal(a1-3)Gal(b1-4)[Fuc(a1-3)]GlcNAc(b1-2)Man(a1-3)[Gal(a1-3)Gal(b1-4)[Fuc(a1-3)]GlcNAc(b1-2)Man(a1-6)]Man(b1-4)GlcNAc(b1-4)GlcNAc
# Method in brief: as §1
# Gal(a1-3)GalNAc = target: Gal(a1-3)GalNAc
# Method in brief: as §1
# Gal(b1-3)Gal(b1-4)GlcNAc = target: Gal(b1-3)Gal(b1-4)GlcNAc
# Method in brief: as §1
# [8] = target: Gal(b1-3)GlcNAc(b1-2)Man(a1-3)[Gal(b1-3)GlcNAc(b1-2)Man(a1-6)]Man(b1-4)GlcNAc(b1-4)[Fuc(a1-6)]GlcNAc
# Method in brief: as §1
# [9] = target: Gal(b1-4)GlcNAc(b1-2)Man(a1-3)[Gal(b1-4)GlcNAc(b1-2)Man(a1-6)]Man(b1-4)GlcNAc(b1-4)GlcNAc
# Method in brief: as §1
# [10] = target: Gal(b1-4)GlcNAc(b1-2)Man(a1-3)[Gal(b1-4)GlcNAc(b1-2)Man(a1-6)]Man(b1-4)GlcNAc(b1-4)[Fuc(a1-6)]GlcNAc
# Method in brief: as §1
# [11] = target: Gal(b1-4)GlcNAc(b1-3)Gal(b1-4)GlcNAc(b1-3)Gal(b1-4)GlcNAc
# Method in brief: as §1
# [12] = target: Gal(b1-4)GlcNAc(b1-3)Gal(b1-4)[Fuc(a1-3)]GlcNAc(b1-3)Gal(b1-4)[Fuc(a1-3)]GlcNAc
# Method in brief: as §1
# [13] = target: Gal(b1-4)GlcNAc(b1-3)[GlcNAc(b1-6)]Gal(b1-4)GlcNAc
# Method in brief: as §1
# Gal6S(b1-4)Glc6S = target: Gal6S(b1-4)Glc6S
# Method in brief: as §1
# GalNAc(a1-3)Gal = target: GalNAc(a1-3)Gal
# Method in brief: as §1
# [14] = target: GlcNAc(a1-4)Gal(b1-4)GalNAc
# Method in brief: as §1
# [15] = target: GlcNAc(a1-4)Gal(b1-4)GlcNAc(b1-3)Gal(b1-4)[Fuc(a1-3)]GlcNAc(b1-3)Gal(b1-4)[Fuc(a1-3)]GlcNAc
# Method in brief: as §1
# [16] = target: GlcNAc(b1-2)Man(a1-3)[GlcNAc(b1-2)Man(a1-6)]Man(b1-4)GlcNAc(b1-4)[Fuc(a1-6)]GlcNAc
# Method in brief: as §1
# [17] = target: Man(a1-3)[Man(a1-6)]Man(a1-6)[Man(a1-2)Man(a1-3)]Man(b1-4)GlcNAc(b1-4)GlcNAc
# Method in brief: as §1
# [18] = target: Neu5Ac(a2-3)Gal(b1-4)GlcNAc(b1-3)Gal(b1-4)GlcNAc
# Method in brief: as §1
# [19] = target: Neu5Ac(a2-3)Gal(b1-4)[Fuc(a1-3)]GlcNAc
# Method in brief: as §1
# [20] = target: Neu5Ac(a2-3)GalNAc(b1-4)GlcNAc
# Method in brief: as §1
# Neu5Ac(a2-6)Gal = target: Neu5Ac(a2-6)Gal
# Method in brief: as §1
# [21] = target: Neu5Gc(a2-3)Gal(b1-4)[Fuc(a1-3)]GlcNAc
# Method in brief: as §1
# [22] = target: Neu5Gc(b2-6)Gal(b1-4)GlcNAc
# Method in brief: as §1
binder,measurement,setting,value
"SRS6 (Toxoplasma gondii), Q9NH12 (protein) MARTGSMQQRRGGFQTTARMLMAVCVSGVLLLSSGPSSANKLTEGQQNQNSGPGAATQEGPTIEGAVAKCVLKTTAAENGSSRAKNTTGLTLSKENLVVSLQCSGEKNAIVPKDQKKVCSAAPNAKVADCKGADTDKQVTLKSLLGTSGDIQWEKTIVSTDNKGEVMTLKIKESELPLFDKAFFVGCEEDKAQTRTSQATECKVNVSVKARPSTVGENNVVTCAYGKDSNPRPLEVEMSADNDTLTIDCGTDGSLKPTKYTEEFCVTDNSQLESCTTKKFSEILPTFLPSWWVSDSQNGSAKLTIPESGFPEEQQQFRLGCVPKKTTQSPQANPSVKTEKEEGAQNTDASTSNCSVIVTVKASNFSSLASSIAPTAAVAGGAAALTGFLVGSF",glycan array binding signal (z-score),[1],1.86
same,glycan array binding signal (z-score),[2],1.71
same,glycan array binding signal (z-score),[3],0.016
same,glycan array binding signal (z-score),[4],-0.753
same,glycan array binding signal (z-score),[5],-0.105
same,glycan array binding signal (z-score),Gal(a1-3)Gal,0.351
same,glycan array binding signal (z-score),[6],0.006
same,glycan array binding signal (z-score),[7],0.436
same,glycan array binding signal (z-score),Gal(a1-3)GalNAc,-0.288
same,glycan array binding signal (z-score),Gal(b1-3)Gal(b1-4)GlcNAc,-0.549
same,glycan array binding signal (z-score),[8],1.28
same,glycan array binding signal (z-score),[9],-0.558
same,glycan array binding signal (z-score),[10],3.04
same,glycan array binding signal (z-score),[11],2.32
same,glycan array binding signal (z-score),[12],-0.096
same,glycan array binding signal (z-score),[13],0.169
same,glycan array binding signal (z-score),Gal6S(b1-4)Glc6S,4.38
same,glycan array binding signal (z-score),GalNAc(a1-3)Gal,0.054
same,glycan array binding signal (z-score),[14],0.375
same,glycan array binding signal (z-score),[15],0.807
same,glycan array binding signal (z-score),[16],13.7
same,glycan array binding signal (z-score),[17],1.44
same,glycan array binding signal (z-score),[18],2.13
same,glycan array binding signal (z-score),[19],-0.808
same,glycan array binding signal (z-score),[20],-0.177
same,glycan array binding signal (z-score),Neu5Ac(a2-6)Gal,0.288
same,glycan array binding signal (z-score),[21],0.103
same,glycan array binding signal (z-score),[22],0.403
